Test systems include SR leukemia; RPMI-8226 leukemia; OVCAR-8 ovarian; OVCAR-5 ovarian; OVCAR-4 ovarian; SK-OV-3 ovarian; IGROV1 ovarian; HS 578T breast; NCI/ADR-RES ovarian; T-47D breast; BT-549 breast; MDA-MB-435 melanoma; SW-620 colon; MCF7 breast; HCT-116 colon; HCC-2998 colon; KM12 colon.
Common to all, as to experiment: NCI-60 one-dose screen, 48 h (100 = growth as untreated, 0 = no growth, -100 = all killed)
Common to all, as to settings: 10 µM unless noted

This is part of a sample that, as a whole, favours compounds with a hit. Of some 83,000 tested, about 20% had one in any assay.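 Single-dose data. Exposure time 48 hours. Values below 10 considered active.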 A number with no mark means an inactive call. Activity calls are given as the source filed them.

As to `O=S(=O)(NC1CC2CCC1C2)c1ccc2c(c1)C(=NO)c1cc(S(=O)(=O)NC3CC4CCC3C4)ccc1-2` (stereo not drawn), the growth in the experiment on SR leukemia was -7.47% (active); in the experiment with RPMI-8226 leukemia, -24.6% (active); in the experiment on OVCAR-8 ovarian, 67%; with OVCAR-5 ovarian it was 42.5%; in the experiment on OVCAR-4 ovarian, -52.4% (active); in the experiment on SK-OV-3 ovarian it was 86.4%. Also, the growth with IGROV1 ovarian is -73.7% (active); with HS 578T breast, 86%; with NCI/ADR-RES ovarian, 63.7%; in the experiment on T-47D breast, -0.508% (active); in the experiment with BT-549 breast it was 31.7%; with MDA-MB-435 melanoma, 27.1%. Besides, the growth was -63.4% (active) with SW-620 colon; 25.3% in the experiment with MCF7 breast; 20.3% with HCT-116 colon; 38.9% in the experiment on HCC-2998 colon; 45.9% in the experiment on KM12 colon.

`O=C1c2c(c3c4cccnc4[nH]c3c3ccc4ccccc4c23)C(=O)N1CCN1CCNCC1`: the growth with SR leukemia was -6.6% (active); in the experiment on RPMI-8226 leukemia, 74.3%; in the experiment with OVCAR-8 ovarian, 50.8%; in the experiment with OVCAR-5 ovarian it was 113%; in the experiment with OVCAR-4 ovarian, 105%; in the experiment on SK-OV-3 ovarian it was 101%. In addition, the growth in the experiment on IGROV1 ovarian is 51.7%; in the experiment on HS 578T breast, 107%; with NCI/ADR-RES ovarian, 81.4%; in the experiment on T-47D breast it was 99.2%; with BT-549 breast it was 102%; with MDA-MB-435 melanoma, 89.9%. For the same compound, the growth in the experiment with SW-620 colon is 55.9%; in the experiment on MCF7 breast, 27.8%; in the experiment with HCT-116 colon it was 36.6%; in the experiment on HCC-2998 colon it was 81.8%; in the experiment on KM12 colon it was 73.6%.

In the case of `Cc1cnc2nc(NN)[nH]n12`, the growth was 101% with SR leukemia; 104% with RPMI-8226 leukemia; 98% with OVCAR-8 ovarian; 101% with OVCAR-5 ovarian; 104% in the experiment on OVCAR-4 ovarian; 102% with SK-OV-3 ovarian. For the same compound, the growth with IGROV1 ovarian is 97.6%; in the experiment on HS 578T breast it was 107%; with NCI/ADR-RES ovarian it was 104%; with T-47D breast, 98.4%; in the experiment on BT-549 breast, 111%; in the experiment with MDA-MB-435 melanoma it was 99.7%. Besides, the growth is 103% with SW-620 colon; 92.6% in the experiment on MCF7 breast; 98.9% in the experiment with HCT-116 colon; 108% in the experiment on HCC-2998 colon; 100% in the experiment with KM12 colon.

For the compound `COc1cc(-c2nc(SCc3ccc(C)cc3)[nH]c(=O)c2C#N)ccc1OCc1ccccc1`, the growth in the experiment on SR leukemia is 125%; in the experiment with RPMI-8226 leukemia, 105%; in the experiment on OVCAR-8 ovarian, 101%; with OVCAR-5 ovarian, 105%; in the experiment with OVCAR-4 ovarian, 98.1%; in the experiment with SK-OV-3 ovarian it was 108%. The growth was 116% in the experiment on IGROV1 ovarian; 107% with HS 578T breast; 103% in the experiment on NCI/ADR-RES ovarian; 109% in the experiment on T-47D breast; 156% with BT-549 breast; 98.2% in the experiment with MDA-MB-435 melanoma. The growth in the experiment with SW-620 colon was 107%; in the experiment with MCF7 breast, 94.5%; in the experiment on HCT-116 colon, 112%; in the experiment with HCC-2998 colon it was 117%; in the experiment with KM12 colon, 102%.

Consider `O=C1Nc2cc(OC(F)(F)F)ccc2Oc2ccc(-c3ccnc(N4CC[C@H](O)C4)c3)cc21`, for which the growth is -6.83% (active) in the experiment with SR leukemia; 17% in the experiment with RPMI-8226 leukemia; -14.4% (active) with OVCAR-8 ovarian; 25.5% with OVCAR-5 ovarian; 48.5% in the experiment with OVCAR-4 ovarian; 27.1% in the experiment with SK-OV-3 ovarian. The growth was 16.8% in the experiment on IGROV1 ovarian; 24.5% with HS 578T breast; 9.76% (active) with NCI/ADR-RES ovarian; 62.3% in the experiment on T-47D breast; -18.7% (active) in the experiment with BT-549 breast; -57.3% (active) in the experiment with MDA-MB-435 melanoma. Also, the growth was -19.3% (active) in the experiment on SW-620 colon; 0.967% (active) with MCF7 breast; -40.5% (active) in the experiment on HCT-116 colon; 0.963% (active) in the experiment on HCC-2998 colon; -12.9% (active) with KM12 colon.

As for `CC1(COc2ccc3ncc(C#Cc4cncc(C(=O)Nc5cc(C(C)(C)C)on5)c4)n3n2)COC1`, the growth was 34% with SR leukemia; 47.3% in the experiment with RPMI-8226 leukemia; 35.5% with OVCAR-8 ovarian; 55.9% in the experiment with OVCAR-5 ovarian; 55.6% with OVCAR-4 ovarian; 61.2% in the experiment on SK-OV-3 ovarian. Besides, the growth with IGROV1 ovarian was 25%; in the experiment on HS 578T breast, 15.1%; in the experiment on NCI/ADR-RES ovarian it was 22.2%; with T-47D breast it was 32.5%; with BT-549 breast it was 81.3%; in the experiment on MDA-MB-435 melanoma, 50%. In addition, the growth with SW-620 colon is 38.2%; in the experiment with MCF7 breast it was 40.5%; with HCT-116 colon, 17.9%; in the experiment on HCC-2998 colon, 49.7%; in the experiment with KM12 colon, 15%.

As to `CCN1C(=O)N(CC)C2SC(N/N=C/c3ccccc3F)=NC21` (stereo not drawn), the growth is 18.7% in the experiment on SR leukemia; 20.3% in the experiment with RPMI-8226 leukemia; 3.86% (active) in the experiment on OVCAR-8 ovarian; 47.5% in the experiment with OVCAR-5 ovarian; 68.4% in the experiment with OVCAR-4 ovarian; 30.4% with SK-OV-3 ovarian. Also, the growth in the experiment with IGROV1 ovarian was 28.3%; in the experiment on HS 578T breast it was 11.9%; with NCI/ADR-RES ovarian, 5.59% (active); with T-47D breast, 61.9%; with BT-549 breast, -20.1% (active); in the experiment with MDA-MB-435 melanoma, -53.5% (active). The growth in the experiment with SW-620 colon is 19%; in the experiment with MCF7 breast, 16.2%; in the experiment on HCT-116 colon it was 13.6%; with HCC-2998 colon, 17.1%; with KM12 colon it was 11.8%.

On to `O=c1[nH]c2cc(Cl)ccc2n1C1CCN(c2ccc3nnc(Cl)n3n2)CC1`, for which the growth in the experiment with SR leukemia is 81.8%; in the experiment with RPMI-8226 leukemia it was 90.9%; with OVCAR-8 ovarian, 93.4%; with OVCAR-5 ovarian, 95.5%; in the experiment with OVCAR-4 ovarian, 88.7%; with SK-OV-3 ovarian, 77.5%. In addition, the growth in the experiment with IGROV1 ovarian was 96.6%; in the experiment on HS 578T breast, 87.7%; with NCI/ADR-RES ovarian it was 99.9%; in the experiment with T-47D breast, 86.6%; with BT-549 breast it was 94.2%; with MDA-MB-435 melanoma, 98.4%. Further, the growth was 93.4% with SW-620 colon; 81.1% in the experiment on MCF7 breast; 106% in the experiment with HCT-116 colon; 100% in the experiment with HCC-2998 colon; 96.5% with KM12 colon.

In the case of `COc1ccc(NC(=O)[C@H](C)NC(=O)OC(C)(C)C)cc1C(=O)Nc1cccc(-c2cc(=O)c3c(OC)c(OC)c(OC)cc3o2)c1`, the growth in the experiment with SR leukemia is 8.47% (active); in the experiment on RPMI-8226 leukemia it was -39.4% (active); in the experiment with OVCAR-8 ovarian, -27.5% (active); in the experiment with OVCAR-5 ovarian, 3.94% (active); in the experiment on OVCAR-4 ovarian it was 21.3%; in the experiment with SK-OV-3 ovarian, -17.8% (active). Moreover, the growth in the experiment with IGROV1 ovarian was 11.5%; with HS 578T breast, -9.5% (active); in the experiment with NCI/ADR-RES ovarian, 61.4%; with T-47D breast, -24.7% (active); in the experiment on BT-549 breast it was -85% (active); in the experiment on MDA-MB-435 melanoma it was 7.35% (active). Moreover, the growth in the experiment with SW-620 colon was -25.6% (active); in the experiment on MCF7 breast, -9.71% (active); with HCT-116 colon, -61.7% (active); in the experiment on HCC-2998 colon, -60.8% (active); with KM12 colon, -36.4% (active).

These data come from PubChem BioAssay (NCI).
